The values that follow come from PubChem BioAssay AID485364 (National Center for Advancing Translational Sciences (NCATS), 2010).

About 11,000 (3.1%) of roughly 360,000 compounds were called active. Where a call stands in place of a potency, no number is given. About 4% were inconclusive and are not listed. This is one part of a sample in which actives are shown more often than they occur. Calls follow the shape of the dose curve; as a rule, active = well fitted inhibition curve with a large enough effect; inconclusive = small, poorly fitted or top-dose-only effect; inactive = no such curve, though single readings can be large or run the other way.
Potency is read from the fitted curve at half-maximal effect.

This assay concerns the target Schistosoma mansoni thioredoxin glutathione reductase (TGR) (UniProt Q962Y6). As to the kind of experiment: qHTS Assay for the Inhibitors of Schistosoma Mansoni Peroxiredoxins. Also: nearly all actives have a fitted effect of over 60% in size. As to conditions: purified TGR, DTNB reduction, TNB absorbance 405 nm; series mostly up to 114 µM. In outline:
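Kinetic colorimetric format: TGR-catalysed, NADPH-driven DTNB reduction monitored via TNB absorbance. Enzyme dispensed at 20 nM; compound exposure 15 min at room temperature before reaction start.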
Turning to `COc1cccc(CNC(=O)C(NS(=O)(=O)c2ccc3nc(C)sc3c2)C(C)C)c1` (configuration not stated), the Potency result was “inactive”.

On to `CCc1cccc(C)c1NC(=O)CSc1nnc(-c2ccco2)n1N`, for which the Potency result was “inactive”.

In the case of `Cc1cccc(Oc2c([N+](=O)[O-])c(=O)n(C)c3ccccc23)c1`, the Potency is 3.98 µM (active).

In the case of `CC(=O)c1ccc(NC(=O)CSc2nc(-c3ccccc3F)nc3c2c(=O)n(C)c(=O)n3C)cc1`, the Potency result was “inactive”.

For `C/C(CC1CC(C)(C)OC1=O)=N/Nc1nc(-c2ccccc2)cs1` (configuration not stated), the Potency result was “inactive”. As for `Cn1cncc1COC(=O)c1ccc(Cl)cc1`, the Potency entry was “inactive”.

Turning to `Cc1c2cnn(CC(=O)NCCCN3CC(C)CC(C)C3)c(=O)c2c(C)n1Cc1ccc(Cl)cc1` (configuration not stated), the Potency entry is “inactive”. Regarding `Cc1ccsc1C1C(C#N)=C(N)OC2=C1C(=O)CC(C)(C)C2` (configuration not stated), the Potency result was “inactive”. Consider `Cc1nnc(SCC2=C(C(=O)O)N3C(=O)C(NC(=O)Cn4nc(C)c(Cl)c4C)C3SC2)s1` (configuration not stated), for which the Potency is 10 µM (active). The same measure for `COc1ccccc1N1CCN(CCCNC(=O)c2cnn(-c3ccccc3Cl)c2C2CCN(C(=O)OC(C)(C)C)CC2)CC1`: “inactive”; for `CCN(CC)S(=O)(=O)c1ccc(C(=O)N=c2sc3cccc(OC)c3n2C)cc1`: “inactive”; for `O=C1c2ccccc2-c2ncnc3c(N4CCOCC4)cc(N4CCOCC4)c1c23`: “inactive”. As to `CCCCC(O)(CCCC)C(=O)NN(C(=O)CCl)c1ccccc1`, the Potency was 8.91 µM (active). As for `Cc1cccc(N2C(=O)CC(SC(N)=Nc3ccccc3)C2=O)c1` (configuration not stated), the Potency result was “inactive”. Regarding `CCCNC(=O)c1ccc2c(c1)ncn2-c1ccc(C)cc1C`, the Potency result was “inactive”. Regarding `Cc1nc(CN2CCN(C(=O)CCc3nnc(Cc4c[nH]c5ccccc45)o3)CC2)cs1`, the Potency was 39.8 µM (active).

Consider `Cc1nn(-c2ccccc2)c(Cl)c1/C=C/C(=O)c1ccc(O)cc1`, for which the Potency result was “inactive”. In the case of `Cc1ccc(OCCSc2nc3ccc(NC(=O)COc4ccc(C)cc4)cc3s2)cc1`, the Potency entry was “inactive”.

In the case of `Cc1ccc(CC2CC(=O)N(c3cc(C)ccc3C)C2=O)cc1` (configuration not stated), the Potency entry is “inactive”. For `Cc1ccc(NS(=O)(=O)c2ccc(-c3ccc(=O)[nH]n3)o2)c(C)c1`, the Potency entry was “inactive”. For the compound `O=C(CCc1nc(CN2CCN(S(=O)(=O)c3ccc(Cl)cc3)CC2)no1)N1CCCCC1`, the Potency result was “inactive”. For the compound `CN(CC(=O)Nc1cccc(C(F)(F)F)c1)S(=O)(=O)c1cccs1`, the Potency result was “inactive”.

Turning to `Cc1cccc(OCC(=O)N(Cc2ccc(C(C)C)cc2)Cc2ccco2)c1C`, the Potency entry was “inactive”. As for `O=c1[nH]c(CSc2ncc(-c3ccc(F)cc3)n2Cc2ccco2)nc2ccccc12`, the Potency result is “inactive”. Consider `COc1ccccc1C(=O)Nc1ccc(OCc2nnc3c4ccccc4c(C)nn23)cc1`, for which the Potency result is “inactive”. With `Cc1cccc(-n2c(O)c(C=NC34CN5CN(CN(C5)C3)C4)c(=O)[nH]c2=O)c1`, the Potency was 7.94 µM (active). For the compound `O=C(Nc1ccccc1Cl)N1CCC(CN2CCCC2)CC1`, the Potency entry is “inactive”. The same measure for `COc1cccc(/C=C2\SC(=N)N(c3ccc(F)cc3)C2=O)c1`: “inactive”. As to `COc1ccc(-c2nc(CS(=O)CC(=O)NCc3cccnc3)c(C)o2)cc1OC` (configuration not stated), the Potency result was “inactive”.

With `CN=C1S/C(=C\c2c(OC)cc(OC)cc2OC)C(=O)N1C`, the Potency entry was “inactive”. Take `Cc1ccc(NS(=O)(=O)c2ccc3c(c2)n(C)c(=O)c(=O)n3C)c(C)c1`: the Potency entry is “inactive”. Take `COc1ccc(C(C)=O)cc1COC(=O)Cn1cnc2ccccc2c1=O`: the Potency was 39.8 µM (active). `COc1ccccc1Nc1c2c(nc3ccc(NC(=O)/C=C/c4cc(OC)c(OC)c(OC)c4)cc13)CCCC2`: the Potency result is “inactive”.

Regarding `Cc1c(CNC2CCCCC2)c(C(=O)O)c(C)n1Cc1cccc(Cl)c1`, the Potency result is “inactive”.

For the compound `COc1ccc(-c2nnc(NC(=O)CS(=O)(=O)c3ccc(Cl)cc3)o2)c(OC)c1`, the Potency result was “inactive”.

As for `CCC1CCCCN1C(=O)Nc1cccc(NC(=O)N2CCCCC2CC)c1` (configuration not stated), the Potency is 39.8 µM (active).

With `O=C(Nc1ccc(N2CCCC2=O)cc1)c1cncc(Br)c1`, the Potency entry is “inactive”. The same measure for `COC(=O)CN(C(=S)Nc1ccc(Cl)cc1)C1CC(=O)N(c2ccc(OC)cc2)C1=O` (configuration not stated): “inactive”; for `COc1ccc(S(=O)(=O)c2c(Nc3cccc(Cl)c3)sc(C(=O)c3ccccc3)c2N)cc1`: “inactive”. For the compound `CCOc1ccccc1NC(=O)C1CCCN(S(=O)(=O)c2cn(C)cn2)C1` (configuration not stated), the Potency result was “inactive”.

In the case of `CCOc1ccc(NC(=O)C(=O)NCCc2csc3nc(-c4ccccc4F)nn23)cc1`, the Potency entry was “inactive”. On to `O=C(NCc1ccccc1Cl)c1cccn1-c1nnc(N2CCCCC2)s1`, for which the Potency entry is “inactive”.

In the case of `Cc1cccc(NC(=O)Cn2cc(S(=O)(=O)Cc3ccccc3Cl)c3ccccc32)c1`, the Potency entry was “inactive”. On to `CC(C)c1ccc(NC(=O)c2cc(S(=O)(=O)N3CCc4ccccc4C3)ccc2F)cc1`, for which the Potency entry is “inactive”. In the case of `Cc1cc(NS(=O)(=O)c2ccc(NC(=O)c3ccccc3C)cc2)nc(C)n1` it was “inactive”; in that of `Cc1ccc2nc(NC(=O)c3nc(SCc4ccccc4F)ncc3Cl)sc2c1`, “inactive”; in that of `O=C1C(=O)N(CC2COc3ccccc3O2)c2ccccc21` (configuration not stated), “inactive”.

Regarding `CCCS(=O)(=O)N1CCC(n2c(C(F)(F)F)nc3cccnc32)CC1`, the Potency entry is “inactive”. With `CCC(C)NC(=O)C1c2ccccc2C(=O)N1Cc1ccccc1` (configuration not stated), the Potency entry is “inactive”.

For the compound `O=C(Nc1nnc(C2CC(=O)N(c3ccc(Cl)cc3)C2)s1)c1ccco1` (configuration not stated), the Potency entry is “inactive”.

For the compound `Cc1ccc2c(=O)c(C(=O)c3ccc(F)cc3)cn(CC(=O)NC3CCCCC3)c2n1`, the Potency entry is “inactive”. The same measure for `O=C(O)CN1c2cccc3cccc(c23)S1(=O)=O`: 35.5 µM (active); for `COc1cccc(Nc2nc3ccccc3c3nncn23)c1`: “inactive”; for `CCOc1ccc(N(CC)C(=O)c2noc3c2COc2ccc(C)cc2-3)cc1`: “inactive”. In the case of `CCC(=O)N1N=C(c2ccc(OC)cc2)CC1c1cn(-c2ccccc2)nc1-c1cccs1` (configuration not stated), the Potency entry is “inactive”. For `O=C(c1cn2ccccc2n1)N1CCc2c([nH]c3ccccc23)C1c1ccccn1` (configuration not stated), the Potency result is “inactive”. Take `Cn1nccc1C(=O)NC1CCCc2c1cnn2-c1ccccc1F` (configuration not stated): the Potency entry was “inactive”. In the case of `O=C(Cn1cc(SCc2cccc(Cl)c2)c2ccccc21)N1CCCCC1`, the Potency result is “inactive”. As to `CCOC(=O)c1ccc(NC(=O)CCS(=O)(=O)c2ccc3c(c2)oc(=O)n3C)cc1`, the Potency result was “inactive”.

Turning to `O=S(=O)(NC1CC1)c1ccc(F)c(F)c1`, the Potency entry is “inactive”. For the compound `CCCCCCn1nnc2sc(-c3ccccc3)cc2c1=O`, the Potency result was “inactive”.

In the case of `CN1C(=O)CC(N2CCN(c3ccccn3)CC2)C1=O` (configuration not stated), the Potency result is “inactive”.

Turning to `Cc1nc2ccn(Cc3cccs3)c(=O)c2cc1C(=O)NCc1ccc(Cl)cc1`, the Potency result is “inactive”. For `COc1ccccc1-n1c(-c2ccc(C)cc2)cn2c3c(=O)n(C)c(=O)n(C)c3nc12`, the Potency result was “inactive”. The same measure for `Cc1nnc(NC(=O)CSc2nc3c([nH]c4ccccc43)c(=O)n2-c2cccc(Cl)c2)s1`: “inactive”; for `Cc1ccc2nc(N3CCN(c4cccc(Cl)c4)CC3)c3nnnn3c2c1`: “inactive”.

On to `Cc1ccc(SCC(=O)NC(=O)NCc2ccco2)c(C)c1`, for which the Potency result was “inactive”. On to `Cc1onc(NC(=O)c2ccc([N+](=O)[O-])o2)c1Br`, for which the Potency was 28.2 µM (active). In the case of `Cc1cccc(NC(=O)c2ccc3nc(C(C)C)oc3c2)c1C`, the Potency result was “inactive”. For `Cc1ccc(S(=O)(=O)N2CCC(C(=O)Nc3cc(C)ccc3C)CC2)cc1`, the Potency entry was “inactive”.

In the case of `O=C(c1cccc(S(=O)(=O)Nc2ccccc2Cl)c1)N1CCN(C(=O)c2ccco2)CC1`, the Potency was 31.6 µM (active).

For `Cc1ccc(CNC(=O)C2(C(F)(F)F)C/C(=C\Cc3ccccc3)CCCO2)o1` (configuration not stated), the Potency is 20 µM (active). Turning to `CCOc1cccc(CC(=O)N2CCc3c([nH]c4ccccc34)C2c2ccc(F)cc2)c1OCC` (configuration not stated), the Potency result is “inactive”. `CCc1ccc(CNC(=O)c2cc3cc4ccc(OC)cc4nc3o2)cc1`: the Potency result is “inactive”.

As for `O=C(NCc1ccco1)c1cnn2c(C(F)(F)F)cc(-c3ccco3)nc12`, the Potency is 50.1 µM (active).

For the compound `COc1ccccc1CCNC(=O)c1cccn1-c1nnc(N2CCCCC2)s1`, the Potency entry was “inactive”. For the compound `COc1ccc(-c2cn3nc(N4CCC(C(=O)Nc5cccc(C)c5C)CC4)sc3n2)cc1`, the Potency entry was “inactive”. `Cc1nn2c(c1-c1ccccc1)N=C(c1ccco1)CC2c1ccccc1` (configuration not stated): the Potency was 10 µM (active).

For the compound `Cc1c(-c2ccccc2)n[nH]c1C(=O)N=Nc1c(O)[nH]c2ccccc12`, the Potency result was “inactive”.

`CC1CCCN(C(=O)c2cc(-c3ccco3)nc3ccccc23)C1` (configuration not stated): the Potency is 31.6 µM (active). For the compound `COc1ccc(C2CC(=O)N(Cc3ccccc3C)c3c2c(C)nn3-c2nc(C)cc(C)n2)c(OC)c1` (configuration not stated), the Potency entry is “inactive”. As for `CCCCSc1ncnc2c1sc1nc(N3CCOCC3)c3c(c12)CCCC3`, the Potency entry is “inactive”.

Take `O=S(=O)(NCC1OCCc2ccccc21)c1ccccc1` (configuration not stated): the Potency result is “inactive”. On to `Cc1ccc(Cl)cc1N1CCN(C(=O)c2cn(C)c3ccc(S(=O)(=O)N(C)C4CCCCC4)cc3c2=O)CC1`, for which the Potency entry was “inactive”. Take `O=C(CSc1nc2ccccc2c(=O)n1CCCO)NC1CC1`: the Potency result is “inactive”.

Regarding `O=C1Oc2ccccc2C(=O)/C1=C/c1ccccc1O`, the Potency was 2 µM (active). As for `CCOC(=O)c1c(S(=O)(=O)N2CCCC(C(=O)NCc3cccc(C)c3)C2)c(C)n(C)c1C` (configuration not stated), the Potency result was “inactive”. Turning to `CCCCCCC(=O)N(O)C1CC(=O)N(c2ccccc2)C1=O` (configuration not stated), the Potency was 0.282 µM (active). Regarding `CCc1cc2c(-c3ccccc3)cc(=O)oc2c2c1OCN(Cc1ccc(C)cc1)C2`, the Potency result is “inactive”. Turning to `COc1ccc(N2C(=O)CNC2=S)cc1`, the Potency result was “inactive”. In the case of `Cc1ccc(Cl)cc1NC(=O)C(C)n1nnc2sc(-c3ccccc3)cc2c1=O` (configuration not stated) it was “inactive”; in that of `Cc1ccccc1NC(=O)CN1C(=O)C(C)(C)c2ccccc21`, “inactive”. The same measure for `O=[N+]([O-])c1cnc2ccc3ccccc3c2c1`: “inactive”. Consider `COc1ccc(/C=C/c2noc(-c3ccccc3O)n2)cc1OC`, for which the Potency result is “inactive”. The same measure for `Cc1[nH]c2ccccc2c1C(=O)CN1CCCC(C)C1` (configuration not stated): 25.1 µM (active). In the case of `O=S(=O)(c1cc(Cl)ccc1Cl)N1CCN(Cc2ccco2)CC1` it was “inactive”. Turning to `CCN(CC)c1ccc(NC(=O)CN2C(=O)c3cccnc3Oc3ccc(Cl)cc32)c(C)c1`, the Potency entry was “inactive”.
